Test results as given in the supplement of paper PMC3842684.

Assays:
[1] = tested on: P. falciparum NF54-pfs16-GFP early (I-III) stage gametocytes; assay: relative % inhibition of viable gametocyte number; higher = more gametocytocidal; conditions: stage: early (I-III) gametocyte, incubation 72 h
Summary of the method: (§1)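 Relative inhibition was normalised to in-plate vehicle and positive-control wells, with viable gametocytes defined on confocal images as elongated GFP objects whose MitoTracker Red signal exceeded a cut-off. NF54 pfs16-GFP gametocytes, magnet-isolated at early (I/IIa, day 2) or late (day 8) stage, were plated at 10% parasitaemia, 0.1% haematocrit with compound at 5 or 0.5 µM. Plates were incubated 72 h at 37°C, 5% CO2, 5% O2, then stained overnight.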

[2] = tested on: P. falciparum NF54-pfs16-GFP late (IV-V) stage gametocytes; assay: as above; conditions: stage: late (IV-V) gametocyte, incubation 72 h
Summary of the method: as §1

Row | Compound | relative % inhibition ([1]; 0.5 µM) | relative % inhibition ([1]; 5 µM) | relative % inhibition ([2]; 0.5 µM) | relative % inhibition ([2]; 5 µM)
1 | Cc1c(C)n(Cc2ccc(F)cc2)c2ccc(C(=O)NCc3ccco3)cc12 | 19.2% | -8.91% | 16.9% | 21.7%
2 | CCCC(c1nnnn1C1CCCCC1)N1CCN(C(=O)c2ccco2)CC1 (configuration not stated) | 0.873% | -28.3% | -2.74% | 2.82%
3 | Cc1sc(NC(=O)c2ccccc2)c(C(c2cccs2)N2CCN(c3ccccc3)CC2)c1C (configuration not stated) | 17.7% | 12.8% | 43.3% | 77%
4 | Cc1ccc(-c2cc3c(nn2)-c2ccccc2C3=O)cc1 | 2.74% | 95% | 102% | 70.6%
5 | Cc1cc(C=C2SC(=Nc3ccccc3)N(C3CCCC3)C2=O)c(C)n1-c1ccc(Cl)cc1 | 15% | 2.67% | -2.31% | 31.2%
6 | CC1CCCCN1CCCNC(=O)c1ccc2c(c1)sc1nc(-c3ccc(F)cc3)cn12 (configuration not stated) | 21.3% | 88.1% | 23.2% | 17.8%
7 | CC(C)(C)c1ccc(O)c(CNC2CCCCC2)c1 | 89.9% | 90.6% | 61.1% | 81%
8 | CCOc1ccc(N2C(N)=NC(N)=NC2(C)C)cc1 | 3.66% | -20.1% | -17.5% | -10.7%
9 | O=C(CSc1ccc2nnc(-c3cccc(F)c3)n2n1)Nc1ccc2c(c1)OCO2 | 10.3% | 1.63% | 19% | 32.1%
10 | COCCN(C(=O)Cc1cccs1)C(C(=O)NCc1ccc(OC)cc1)c1ccc(C(C)C)cc1 (configuration not stated) | 25.1% | 5.52% | 13.7% | -1.94%
11 | CCN(Cc1ccccc1)C1CCN(Cc2cc(Br)ccc2O)CC1 | 27.8% | 99% | 35.1% | 68.6%
12 | Cc1nc2ccccc2c(O)c1CC=C(Cl)Cl | 4.23% | 3.33% | 33.4% | 49.4%
13 | Cc1ccnc(NC(c2cccc(OCc3ccccc3)c2)c2ccc3cccnc3c2O)c1 (configuration not stated) | 14.9% | 96.4% | 9.51% | 57.2%
14 | Cc1ccc(Cn2c(N3CCC(C(=O)NCc4cccs4)CC3)nc3ccccc32)cc1 | 10.4% | 35.6% | 5.62% | 23.8%
15 | CCCN(CCC)CCCNC(=O)c1cc2c(-c3ccc(OC)c(OC)c3)nn(C)c2s1 | 29.6% | 43.5% | 18.3% | -7.44%
16 | COc1ccccc1C(=O)ON=C(N)Cc1cccc2ccccc12 | 13.9% | 78% | 5.05% | 92.5%
17 | Oc1c2c(nc3ccccc13)CCCC2 | 9.29% | -7.51% | 26.9% | 90.8%

Row | Compound | relative % inhibition ([1]; 0.5 µM) | relative % inhibition ([1]; 5 µM) | relative % inhibition ([2]; 0.5 µM) | relative % inhibition ([2]; 5 µM)
18 | COc1ccc(CN2CCCC(C(=O)c3ccc(C(F)(F)F)cc3)C2)c(O)c1 (configuration not stated) | -2.13% | 93.7% | 14.8% | 16.7%
19 | N#Cc1nc(Cc2cccc3ccccc23)oc1N1CCN(C(c2ccccc2)c2ccccc2)CC1 | -3.05% | 2.44% | 7.14% | 40.5%
20 | FC(F)(F)c1cccc(Nc2nc(-c3ccccc3)nc3ncccc23)c1 | 5.1% | -19.6% | 2.84% | -1.26%
21 | COc1ccc(-n2ccnc2SCC(=O)Nc2cc(C)ccc2C)c(OC)c1 | 3.61% | -5.2% | -4.39% | 15.9%
22 | CCOc1ccc(CN2CCN(CC(O)COc3ccc(OCC(O)CN4CCN(Cc5ccc(OCC)cc5)CC4)cc3)CC2)cc1 (configuration not stated) | 6.71% | 74.7% | -16.8% | 8.51%
23 | Cc1ccc(C2CC(C(F)(F)F)n3nc(C(=O)N4CCN(C(c5ccccc5)c5ccccc5)CC4)cc3N2)cc1 (configuration not stated) | 3.32% | 13.2% | 17.1% | -7.7%
24 | COc1ccc(C2=C(c3ccc(OC)cc3)C3(c4ccccc4)C(=O)C2(c2ccccc2)C2C(=O)N(c4ccc(C)cc4)C(=O)C23)cc1 (configuration not stated) | 60.3% | 84.7% | 34.3% | 28.5%
25 | COc1cc(SC)ccc1C(=O)N1CCCC(C)C1 (configuration not stated) | -24.7% | -6.96% | 5.64% | 6.01%
26 | CCOc1cc2c(cc1OCC)C(c1cc(Cl)c(O)c(OCC)c1)NCC2 (configuration not stated) | 8.41% | 94.7% | 29.4% | 18.2%
27 | O=C(CCc1ccccc1)c1ccccc1OCC(O)CN1CCCCC1 (configuration not stated) | 12.7% | 96.8% | 15% | 48.2%
28 | CC(NCc1ccccc1)c1cc(Cl)ccc1O (configuration not stated) | 15.7% | 89.5% | 15.3% | 53.3%
29 | CCOc1cc(Cl)c(C(C)NC(=O)c2cccc(OC)c2)cc1OCC (configuration not stated) | 24.8% | 60.9% | -6.93% | 41.6%
30 | COc1cccc(C=Cc2nc(=O)c3ccccc3o2)c1OC | -6.76% | -17.9% | 50.6% | 94%
31 | Cn1c(C(=O)c2cccc3ccccc23)nc2ccccc21 | 3.04% | 19.9% | 9.04% | 5.95%
32 | CC(=O)c1ccc(NC(=O)CSc2nc(-c3ccccc3Cl)ns2)cc1 | 3.99% | 39.1% | 22.2% | 5.88%
33 | COc1cc(C(=O)ON=C(N)Cc2cccc3ccccc23)cc(OC)c1OC | -8.44% | 74.1% | 2% | 82.3%
